From PubChem BioAssay AID1159580 (chemical genetic matrix, 2015)
Several values for one entry are separate records, joined by “and”; a condition that tells them apart may be missing. Equal entries are not always repeated. Screen size: about 5,500 compounds; about 2,000 (36%) were called active. Inconclusive results (about 18%) are left out. Rule as the data show it: active = normalized growth mostly below about 0.91 (no sharp cut-off); inconclusive = no clear call, values can overlap the other calls; inactive = mostly above about 0.92. The list shows a part of the results.

Assay: chemical genetic growth profiling, strain panel (AID 1159580);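 also: tested at 20 µM; growth read once vehicle control cultures reached saturation at 30 °C; 1 = growth at the plate median or of vehicle wells; lower values mean less growth of the strain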
Settings: growth OD

Measured: normalized growth

NS(=O)(=O)c1cc2c(cc1Cl)NC(C1CC3C=CC1C3)NS2(=O)=O (stereo unspecified)
inactive: S. cerevisiae deletion strains, locus YJR075W, strain HOC1, hits give low values 1.02 and 1.01 | S. cerevisiae deletion strains, locus YKL009W, strain mrt4, hits give low values 0.979 | S. cerevisiae deletion strains, locus YKL068W, hits give low values 0.995 | S. cerevisiae deletion strains, locus YKL085W, strain MDH1 (second series), hits give low values 0.946 | S. cerevisiae deletion strains, locus YKL085W, strain MDH1, hits give low values 0.946 | S. cerevisiae deletion strains, locus YKL160W, strain elf1, hits give low values 1.01 | S. cerevisiae deletion strains, locus YKL190W, strain CNB1, hits give low values 0.991 | S. cerevisiae deletion strains, locus YKR001C, strain vps1, hits give low values 0.997 | S. cerevisiae deletion strains, locus YKR026C, strain gcn3, hits give low values 0.976 | S. cerevisiae deletion strains, locus YKR091W, strain srl3, hits give low values 0.989 | S. cerevisiae deletion strains, locus YLL001W, strain dnm1, hits give low values 0.987 | S. cerevisiae deletion strains, locus YLL026W, hits give low values 0.988 | S. cerevisiae deletion strains, locus YLL041C, strain sdh2, hits give low values 0.997 | S. cerevisiae deletion strains, locus YLR027C, strain aat2, hits give low values 0.995 | S. cerevisiae deletion strains, locus YLR039C, strain RIC1, hits give low values 0.981 | S. cerevisiae deletion strains, locus YLR058C, strain SHM2, hits give low values 0.979 | S. cerevisiae deletion strains, locus YLR102C, strain apc9, hits give low values 0.984 | S. cerevisiae deletion strains, locus YLR113W, strain HOG1, hits give low values 1.07 | S. cerevisiae deletion strains, locus YLR221C, strain rsa3, hits give low values 1 | S. cerevisiae deletion strains, locus YLR258W, strain gsy2, hits give low values 0.98 | S. cerevisiae deletion strains, locus YLR262C, strain YPT6 (second series), hits give low values 0.999 | S. cerevisiae deletion strains, locus YLR262C, strain YPT6, hits give low values 0.962 | S. cerevisiae deletion strains, locus YLR268W, strain sec22, hits give low values 0.973 | S. cerevisiae deletion strains, locus YLR320W, strain mms22, hits give low values 0.99 | S. cerevisiae deletion strains, locus YLR330W, strain CHS5, hits give low values 0.989 | S. cerevisiae deletion strains, locus YLR342W, strain FKS1 (second series), hits give low values 1.1 | S. cerevisiae deletion strains, locus YLR342W, strain FKS1, hits give low values 0.995 | S. cerevisiae deletion strains, locus YLR357W, strain rsc2, hits give low values 0.984 | S. cerevisiae deletion strains, locus YLR370C, strain arc18, hits give low values 0.992 | S. cerevisiae deletion strains, locus YLR371W, strain rom2, hits give low values 0.995 | S. cerevisiae deletion strains, locus YLR384C, strain iki3, hits give low values 0.993 | S. cerevisiae deletion strains, locus YLR418C, strain cdc73, hits give low values 0.961 | S. cerevisiae deletion strains, locus YML016C, strain PPZ1, hits give low values 0.998 | S. cerevisiae deletion strains, locus YML032C, strain rad52, hits give low values 1.02 | S. cerevisiae deletion strains, locus YML120C, strain ndi1, hits give low values 1 | S. cerevisiae deletion strains, locus YML124C, strain tub3, hits give low values 1 | S. cerevisiae deletion strains, locus YMR058W, strain fet3, hits give low values 0.996 | S. cerevisiae deletion strains, locus YMR078C, strain ctf18, hits give low values 0.986 | S. cerevisiae deletion strains, locus YMR125W, strain sto1, hits give low values 0.973 | S. cerevisiae deletion strains, locus YMR129W, hits give low values 0.981 | S. cerevisiae deletion strains, locus YMR205C, strain PFK2, hits give low values 0.951 | S. cerevisiae deletion strains, locus YMR223W, strain ubp8, hits give low values 1.05 | S. cerevisiae deletion strains, locus YMR231W, strain pep5, hits give low values 0.992 | S. cerevisiae deletion strains, locus YMR263W, strain SAP30, hits give low values 0.988 | S. cerevisiae deletion strains, locus YMR307W, strain GAS1, hits give low values 1.06 and 1 | S. cerevisiae deletion strains, locus YNL067W, strain RPL9B, hits give low values 1 | S. cerevisiae deletion strains, locus YNL071W, strain lat1, hits give low values 0.986 | S. cerevisiae deletion strains, locus YNL128W, strain TEP1, hits give low values 0.94 | S. cerevisiae deletion strains, locus YNL153C, strain GIM3, hits give low values 0.981 | S. cerevisiae deletion strains, locus YNL175C, strain NOP13, hits give low values 0.978 | S. cerevisiae deletion strains, locus YNL183C, strain NPR1, hits give low values 0.978 | S. cerevisiae deletion strains, locus YNL197C, strain WHI3, hits give low values 0.982 | S. cerevisiae deletion strains, locus YNL209W, strain ssb2, hits give low values 1 | S. cerevisiae deletion strains, locus YNL224C, strain SQS1, hits give low values 0.992 | S. cerevisiae deletion strains, locus YNL233W, strain BNI4, hits give low values 1 | S. cerevisiae deletion strains, locus YNL248C, strain rpa49, hits give low values 0.999 | S. cerevisiae deletion strains, locus YNL250W, strain rad50, hits give low values 0.999 | S. cerevisiae deletion strains, locus YNL271C, strain bni1, hits give low values 1 | S. cerevisiae deletion strains, locus YNL298W, strain CLA4, hits give low values 0.988 | S. cerevisiae deletion strains, locus YNL307C, strain MCK1, hits give low values 1.02 | S. cerevisiae deletion strains, locus YNL322C, strain KRE1 (second series), hits give low values 1 | S. cerevisiae deletion strains, locus YNL322C, strain KRE1, hits give low values 0.988 | S. cerevisiae deletion strains, locus YNR049C, strain mso1, hits give low values 0.989 | S. cerevisiae deletion strains, locus YNR052C, strain pop2, hits give low values 0.987 | S. cerevisiae deletion strains, locus YOL006C, strain TOP1, hits give low values 1.02 | S. cerevisiae deletion strains, locus YOL012C, strain htz1 1.21 | S. cerevisiae deletion strains, locus YOL147C, strain pex11, hits give low values 0.993 | S. cerevisiae deletion strains, locus YOR001W, strain rrp6, hits give low values 0.997 | S. cerevisiae deletion strains, locus YOR061W, strain CKA2, hits give low values 0.959 | S. cerevisiae deletion strains, locus YOR069W, strain VPS5, hits give low values 0.995 | S. cerevisiae deletion strains, locus YOR070C, strain gyp1, hits give low values 0.993 | S. cerevisiae deletion strains, locus YOR080W, strain dia2, hits give low values 0.993 | S. cerevisiae deletion strains, locus YOR083W, strain WHI5 (second series), hits give low values 0.989 | S. cerevisiae deletion strains, locus YOR083W, strain WHI5, hits give low values 1 | S. cerevisiae deletion strains, locus YOR106W, strain vam3, hits give low values 1 | S. cerevisiae deletion strains, locus YOR136W, strain idh2, hits give low values 0.998 | S. cerevisiae deletion strains, locus YOR144C, strain elg1, hits give low values 0.991 | S. cerevisiae deletion strains, locus YOR184W, strain ser1, hits give low values 1.06 | S. cerevisiae deletion strains, locus YOR231W, strain MKK1, hits give low values 1.06 | S. cerevisiae deletion strains, locus YOR265W, strain rbl2, hits give low values 0.999 | S. cerevisiae deletion strains, locus YOR270C, strain vph1, hits give low values 0.984 | S. cerevisiae deletion strains, locus YOR290C, strain snf2, hits give low values 1.01 | S. cerevisiae deletion strains, locus YOR316C, strain cot1, hits give low values 0.98 | S. cerevisiae deletion strains, locus YPL051W, strain arl3, hits give low values 0.997 | S. cerevisiae deletion strains, locus YPL055C, strain LGE1, hits give low values 0.977 | S. cerevisiae deletion strains, locus YPL078C, strain atp4, hits give low values 0.998 | S. cerevisiae deletion strains, locus YPL106C, strain sse1, hits give low values 0.96 | S. cerevisiae deletion strains, locus YPL240C, strain hsp82, hits give low values 0.982 | S. cerevisiae deletion strains, locus YPL241C, strain CIN2, hits give low values 0.981 and 0.988 | S. cerevisiae deletion strains, locus YPL256C, strain CLN2, hits give low values 1.04 | S. cerevisiae deletion strains, locus YPR119W, strain clb2, hits give low values 0.996 | S. cerevisiae deletion strains, locus YPR141C, strain kar3, hits give low values 0.979 | S. cerevisiae deletion strains, locus YPR163C, strain tif3, hits give low values 0.997 | S. cerevisiae deletion strains, locus YPR167C, strain met16, hits give low values 0.977 | S. cerevisiae deletion strains, strain wtn01, hits give low values 0.969 | S. cerevisiae strains, strain wild type, hits give low values 0.998
